Inconclusive results are not listed. Active and inactive are the calls of the source. Unless noted, calls follow the shape of the full dose curve.
Columns and labels:
[1] = Primary qHTS for Huh7 cytotoxicity: counterscreen for inhibitors of MERS-S pseudotyped particle cell entry (AID 1479147)
[2] = Primary qHTS for inhibitors of MERS-S pseudo-typed particle cell entry (AID 1479149); also: nearly all actives have a fitted effect of over 60% in size; also: potency is read from the fitted curve at half-maximal effect; as to activity change, negative = inhibition: series mostly up to about 57 µM; % is scaled to controls: 0 for no effect and ±100 for the full control effect
[3] = Primary qHTS for Vero E6 cytotoxicity: counterscreen for inhibitors of SARS-S pseudo-typed particle cell entry (AID 1479150); also: potency is read from the fitted curve at half-maximal effect; as to activity change, negative = cytotoxicity: % is scaled to controls: 0 for no effect and ±100 for the full control effect
[4] = Primary qHTS for inhibitors of SARS-S pseudo-typed particle cell entry (AID 1479145); also: nearly all actives have a fitted effect of over 45% in size; also: potency is read from the fitted curve at half-maximal effect; as to activity change, negative = inhibition: series mostly up to about 57 µM; % is scaled to controls: 0 for no effect and ±100 for the full control effect
[5] = target: Calcium and integrin-binding protein 1 (Homo sapiens) (UniProt Q99828); assay: Primary qHTS for Identification of Calcium Integrin Binding Protein 1 (CIB1) Competitor (AID 1508620; active = well fitted curve in the direction sought with a large enough effect; an effect the other way counts as inactive or inconclusive;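 also: GST tagged CIB1 binding a fluorescein labelled alphaIIb integrin peptide tracer; top concentration of the series differs between compounds; % is scaled to controls: 0 for no effect and ±100 for the full control effect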)
Outline: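 Fluorescence polarization competition: CIB1-GST (1 uM final) preincubated with compound 15 min at room temperature, then FITC-labeled alphaIIb peptide (100 nM final) added for another 15 min. Polarization read at Ex 480/Em 540.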

[6] = Primary qHTS for inhibitors of La Crosse Virus (LACV) - induced cell death in SH-SY5Y cells (AID 1508616; active = well fitted curve in the direction sought with a large enough effect; an effect the other way counts as inactive or inconclusive;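 also: top concentration of the series differs between compounds; 0% = infected DMSO wells and 100% = uninfected DMSO wells; higher means more rescue of cells from virus-induced death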)
Outline: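 SH-SY5Y cells (6000/well) plated 24 h, then given compounds by pin transfer and LACV at 0.01 MOI for 6 days at 37C. Viability measured by ATPLite luminescence, normalized to infected DMSO and uninfected DMSO.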

[7] = Counterscreen qHTS for small molecule stabilizers of the endoplasmic reticulum resident proteome: GLuc-NoTag assay (AID 1508627; active = well fitted curve in the direction sought with a large enough effect; an effect the other way counts as inactive or inconclusive;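 also: SH-SY5Y cells given compound then 100 nM thapsigargin to empty ER calcium; series mostly up to about 76 µM; 0% = thapsigargin alone and -100% = DMSO vehicle control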)
Outline: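 SH-SY5Y cells stably expressing constitutively secreted GLuc (no SERCaMP tag) were pre-incubated 5 h, treated with compound for 19 h, then 100 nM thapsigargin for 4 h at 37C; medium GLuc read by coelenterazine luminescence.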

Chain of Calcium and integrin-binding protein 1 (Homo sapiens) (Q99828 whole entry, looked up): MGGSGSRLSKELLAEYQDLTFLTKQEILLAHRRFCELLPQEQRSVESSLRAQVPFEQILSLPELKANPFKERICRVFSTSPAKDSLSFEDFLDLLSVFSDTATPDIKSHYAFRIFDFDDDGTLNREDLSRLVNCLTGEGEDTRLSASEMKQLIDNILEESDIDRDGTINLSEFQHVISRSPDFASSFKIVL

CC(C)CCCC(C)CCCC(C)CCCCC(C)CCCC(C)CCCC(C)C (stereo not drawn)
inactive: Potency [1] | Potency [2] | Potency [3]

Cc1c(C)c2c(c(C)c1OC(=O)c1cccnc1)CC[C@@](C)(CCC[C@H](C)CCC[C@H](C)CCCC(C)C)O2
inactive: Potency [4] | Potency [1] | Potency [2] | Potency [3]

CCOc1cc2ncc(C#N)c(Nc3ccc(OCc4ccccn4)c(Cl)c3)c2cc1NC(=O)/C=C/CN(C)C
inactive: outcome [1] inactive [at 11.4 µM] | activity change, negative = inhibition [2] -11.6% [at 11.4 µM] | activity change, negative = cytotoxicity [3] -35.9% [at 11.4 µM]

Cc1ccccc1N=Nc1ccc(N=Nc2c(O)ccc3ccccc23)c(C)c1
inactive: Potency [1] | Potency [2] | Potency [3]

COC(=O)c1ccc2c(C(=Nc3ccc(N(C)C(=O)CN4CCN(C)CC4)cc3)c3ccccc3)c(O)[nH]c2c1
inactive: Potency [4] | Potency [1] | Potency [2] | Potency [3]

COc1ccc2cc(CCC(C)=O)ccc2c1
inactive: Potency [4] | Potency [1] | Potency [2] | Potency [3]

CC(=O)Oc1ccccc1C(=O)O
inactive: Potency [4] | Potency [1] | Potency [2] | Potency [3]

CNC(=O)c1cc(Oc2ccc(NC(=O)Nc3ccc(Cl)c(C(F)(F)F)c3)c(F)c2)ccn1
active: Potency [4] 14.1 µM
inactive: Potency [1] | Potency [3]

C[C@@H]1CCN(C(=O)CC#N)C[C@@H]1N(C)c1ncnc2[nH]ccc12
inactive: Potency [1] | Potency [2] | Potency [3]

CCCOC(=O)c1ccc(O)cc1
inactive: Potency [1] | Potency [2] | Potency [3]

CN(C(=O)C(Cl)Cl)c1ccc(OC(=O)c2ccco2)cc1
inactive: Potency [4] | Potency [1] | Potency [2] | Potency [3]

C[C@H](CN1CCCC1)C(=O)c1ccc(C(F)(F)F)cc1
inactive: Potency [4] | Potency [1] | Potency [3]

Clc1ccccc1CN1CCc2sccc2C1
inactive: Potency [1] | Potency [2] | Potency [3]

S=c1[nH]c2ccccc2s1
inactive: Potency [4] | Potency [1] | Potency [2] | Potency [3]

CC(C)C[C@H](NC(=O)CNC(=O)c1cc(Cl)ccc1Cl)B(O)O
active: Potency [2] 0.794 µM
inactive: Potency [4]

O=C1NS(=O)(=O)c2ccccc21
inactive: Potency [4] | Potency [1] | Potency [2] | Potency [3]

CN(C)CC/C=C1/c2ccccc2COc2ccc(CC(=O)O)cc21
inactive: Potency [4] | Potency [1] | Potency [2] | Potency [3]

NC1=NC(=O)N2CC12 (stereo not drawn)
inactive: Potency [4] | Potency [1] | Potency [2] | Potency [3] | outcome [5]

COc1cc2c(cc1OC)CC(=O)N(CCCN(C)C[C@H]1Cc3cc(OC)c(OC)cc31)CC2
inactive: Potency [1] | Potency [2] | Potency [3]

Cc1ccc(C(=O)Nc2ccc(CN3CCN(C)CC3)c(C(F)(F)F)c2)cc1C#Cc1cnc2cccnn12
active: Potency [4] 3.55 µM | Potency [3] 22.4 µM

O=C(O)CC(O)C(=O)O (stereo not drawn)
inactive: Potency [4] | Potency [1] | Potency [2] | Potency [3]

NCCCC(N)(C(=O)O)C(F)F (stereo not drawn)
inactive: Potency [4] | Potency [1] | Potency [2] | Potency [3]

C[C@@H](N)C(=O)O
inactive: Potency [1] | Potency [2] | Potency [3]

CCc1c(C)[nH]c2c1C(=O)C(CN1CCOCC1)CC2 (stereo not drawn)
inactive: Potency [4] | Potency [1] | Potency [2] | Potency [3]

CCN(CC)c1ccc(C(=C2C=CC(=[N+](CC)CC)C=C2)c2cc(S(=O)(=O)O)ccc2S(=O)(=O)[O-])cc1
inactive: Potency [4] | Potency [2]

CCCCC(CC)COC(=O)/C=C/c1ccc(OC)cc1 (stereo not drawn)
inactive: Potency [4] | Potency [1] | Potency [2] | Potency [3]

CC(C)C[C@H](NC(=O)[C@@H](O)[C@H](N)Cc1ccccc1)C(=O)O
inactive: Potency [4] | Potency [1] | Potency [2] | Potency [3]

CC(=O)Oc1cccc(C)c1
inactive: Potency [4] | Potency [1] | Potency [2] | Potency [3]

Nc1nc2c(ncn2CCC(CO)CO)c(=O)[nH]1
inactive: Potency [4] | Potency [1] | Potency [2] | Potency [3]

CC1=C(C/C=C(\C)CCC[C@H](C)CCC[C@H](C)CCCC(C)C)C(=O)c2ccccc2C1=O
inactive: Potency [4] | Potency [1] | Potency [3]

CS(=O)(=O)Nc1ccc([N+](=O)[O-])cc1Oc1ccccc1
inactive: Potency [1] | Potency [2] | Potency [3]

CC(=O)N[C@@H](Cc1ccc(O)cc1)C(=O)O
inactive: Potency [1] | Potency [2] | Potency [3]

Nc1ccc(Cl)cc1N
inactive: outcome [6] | Potency [7]

CCCN(CCC)c1c([N+](=O)[O-])cc(S(N)(=O)=O)cc1[N+](=O)[O-]
inactive: outcome [6]
